Most compounds without a hit are left out; they make up all but 4.8% or so of the library.
S2 tox: Viability Counterscreen for Primary qHTS for Inhibitors of ATXN expression. Potency, µM (titrated, usually from 56.7 µM), most hits filed as cytotoxic. 400,000 tested, 0.49% active. S2 cells (HEK-293 line with an ATXN2-luciferase reporter) viability, CellTiter-Fluor protease fluorescence, 24 h. AID 651635, 2014; also: nearly all actives have a fitted effect of over 40% in size
ATXN2 expr inh: Primary qHTS for Inhibitors of ATXN expression; AID 1745845, 2022; Potency, µM (series often up to 57 µM), actives largely listed as inhibitors; 360,000 tested, 0.72% active; HEK-293 ATXN2-luciferase reporter, luminescence, 24 h; also: nearly all actives have a fitted effect of over 55% in size
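qHTS (up to 57 uM final) was run with 24 h compound exposure of reporter cells at 37 °C. Each well was multiplexed: SteadyGlo luminescence measured ATXN2-luciferase expression after a fluorogenic Gly-Phe-AFC viability readout (25 uM final).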
USP2a inh: qHTS Assay for Inhibitors of Ubiquitin-specific Protease USP2a Using CHOP2 as the Reporter; Ubiquitin carboxyl-terminal hydrolase 2 (Homo sapiens), O75604; USP2 core, Ub-CHOP2 coupled fluorogenic reporter, 485/531; Potency, µM (top dose mostly 38.3 µM), most hits filed as inhibitors; 330,000 tested, 0.01% active; AID 463254, 2010
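USP2 core (10nM final) preincubated 30min RT with compound in 20mM Tris-HCl pH 8.0, 2mM CaCl2, 2mM beta-mercaptoethanol, 0.05% CHAPS; 25nM Ub-CHOP2 plus 25nM reporter substrate added, fluorescence (Ex485/Em531) read after 60min.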
IL-1B inflam inh: qHTS for Inhibitors of Inflammasome Signaling: IL-1-beta AlphaLISA Primary Screen; THP-1 LPS/ATP IL-1B secretion, AlphaLISA, 16 h; active compounds read low; activity change, % at 57.5 µM; 360,000 tested, 4.7% active; AID 743279, 2014; in the data active = activity change below about -50%; inconclusive = mostly about -30% to -49%
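THP-1 cells pretreated 1 hr with compounds (up to 57.5 uM final), then stimulated with LPS (250 ng/mL final) plus ATP (1.25 mM final); secreted IL-1B measured by AlphaLISA after 16 hr, decreased signal indicating inhibition.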
USP1 inh: Inhibitors of USP1/UAF1: Primary Screen | 390,000 tested, 0.23% active | Potency, µM (titrated, usually from 57.1 µM), hits mostly inhibitors | Ubiquitin carboxyl-terminal hydrolase 1 (Homo sapiens), O94782 | recombinant USP1/UAF1, Ub-Rhodamine cleavage fluorescence; also: nearly all actives have a fitted effect of over 60% in size
Target sequence (O94782 whole entry, looked up): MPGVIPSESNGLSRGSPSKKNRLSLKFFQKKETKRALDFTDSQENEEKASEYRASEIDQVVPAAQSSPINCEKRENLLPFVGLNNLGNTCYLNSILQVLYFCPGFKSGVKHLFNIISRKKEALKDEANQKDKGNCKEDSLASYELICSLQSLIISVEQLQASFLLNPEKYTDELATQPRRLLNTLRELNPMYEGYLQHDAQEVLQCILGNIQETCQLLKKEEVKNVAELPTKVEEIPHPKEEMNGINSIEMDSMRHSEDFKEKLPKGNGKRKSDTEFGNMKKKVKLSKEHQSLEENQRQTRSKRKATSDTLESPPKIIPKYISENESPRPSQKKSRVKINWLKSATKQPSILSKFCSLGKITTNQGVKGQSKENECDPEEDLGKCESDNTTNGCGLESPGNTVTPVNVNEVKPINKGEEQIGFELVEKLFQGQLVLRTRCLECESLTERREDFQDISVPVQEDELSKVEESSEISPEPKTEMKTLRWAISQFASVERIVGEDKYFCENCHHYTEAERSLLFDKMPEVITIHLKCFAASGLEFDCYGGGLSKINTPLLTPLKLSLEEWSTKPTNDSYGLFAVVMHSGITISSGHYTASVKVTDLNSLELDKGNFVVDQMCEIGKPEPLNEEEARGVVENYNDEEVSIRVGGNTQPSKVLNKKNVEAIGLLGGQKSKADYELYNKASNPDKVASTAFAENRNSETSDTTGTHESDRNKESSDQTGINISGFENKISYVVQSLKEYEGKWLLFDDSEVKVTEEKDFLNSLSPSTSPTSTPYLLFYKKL
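1 nM enzyme complex + cpd, 15 min RT; start with Ub-Rho 150nM final; kinetic fluorescence ex 480/em 540, 6 reads q60 s. Buffer 50mM HEPES pH 7.8, 0.5mM EDTA, 0.1 mg/ml BSA, 1mM TCEP, 0.01% Tween-20.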
Numbers stand for hits; . = inactive; ? = inconclusive; / = not tested or not shown; + = active, no number. Unless noted, calls follow the shape of the dose curve; as a rule, active = well fitted curve in the direction sought with a large enough effect; inconclusive = small, poorly fitted or top-dose-only effect, or another doubt; inactive = no such curve, though single readings can be large; an effect the other way counts as inactive or inconclusive.

SMILES	S2 tox	ATXN2 expr inh	USP2a inh	IL-1B inflam inh	USP1 inh
CC(=O)Nc1ccc(-c2csc(Nc3ccc(S(N)(=O)=O)cc3)n2)cc1	.	.	.	.	.
Cc1nn2c(=O)cc(COC(=O)c3cccc(NC(=O)COc4ccc(C)c(C)c4)c3)nc2s1	/	/	/	/	.
C(=Cc1cnnc2ccccc12)c1ccccc1	.	.	/	-63	.
Cc1ccc(S(=O)(=O)Nc2cccc(C(=O)NCC(c3ccco3)N3CCCCC3)c2)cc1F (centres undefined)	?	.	.	-66.1	.
CCN1CCN(c2cc(-c3ccccc3)nc3cc(-c4cccc(F)c4)nn23)CC1	/	?	.	-62	?
O=C(NCc1nc(-c2ccc(C(F)(F)F)cc2)no1)Nc1ccc(F)cc1F	.	.	.	.	.
C[C@@H]1CN(Cc2ccc3c(c2)CN(Cc2cccc(O)c2)CCO3)C[C@H](C)O1	.	/	/	/	/
O=C(Nc1ccc(Nc2ccccc2)cc1)c1ccco1	.	.	.	-100	.
COc1ccc(CN2CCC3(CCC(CNC(=O)C4CCCO4)O3)CC2)c(C)c1C (centres undefined)	.	/	/	/	/
CC(C)Nc1ncnc2c1cnn2-c1ccc(Cl)cc1	.	.	.	-58.5	.
S=c1c2c(nc3nc[nH]n13)CCC2	6.31µM	/	.	.	.
CCOC(=O)c1cnc2ccc(OCC)cc2c1N(C)Cc1ccccc1	.	.	.	-71	.
NC1CCC(Nc2nc(Nc3ccc(C(=O)N4CCCCC4)cc3)c3ncn(-c4cccc(F)c4)c3n2)CC1 (centres undefined)	/	.	/	/	/
O=C1NC(=O)C(=Cc2ccc3c(c2)OC(F)(F)O3)S1	/	.	/	/	/
CC1(Cc2cccc(C(F)(F)F)c2)C(=O)Nc2ccc(-c3ccc(F)c(Cl)c3)cc21 (centres undefined)	/	?	/	-70	/
CCOc1ccc(NC(=O)C2CCN(S(=O)(=O)c3cccs3)CC2)cc1	.	.	.	-58.4	.
Cc1ccc(NC(=O)Cn2c(=O)n(Cc3ccc4c(c3)OCO4)c(=O)c3ccccc32)c(C)c1	.	.	/	/	.
COc1ccc2oc(C(=O)OCC(=O)NC(C)c3ccccc3)c(C)c2c1 (centres undefined)	.	.	.	.	.
CC(C)(C)CC(C)(C)c1ccc(O)c(CN2CCN(CCC#N)CC2)c1	.	.	.	-57	.
c1ccc2c(c1)Nc1cc3ccccc3cc1S2	.	.	.	.	.
COc1ccc(N(C(=O)CCl)C(C(=O)NC2CCCCC2)c2cccnc2)cc1 (centres undefined)	8.9µM	14µM	.	-102	.
COc1cc(-c2nnc(SCC(=O)Oc3ccccc3Cl)o2)cc(OC)c1OC	/	/	/	/	.
O=C(NCc1ccncc1)c1cnn(-c2ncc3c(n2)-c2ccccc2CC3)c1C1CC1	.	/	/	/	/
COc1ccc(Oc2nc(-c3ccccn3)ncc2OC)cc1	.	.	.	.	.
O=C(Nc1ccc2[nH]ncc2c1)c1ccccc1Cl	.	.	.	?	.
SMILES	S2 tox	ATXN2 expr inh	USP2a inh	IL-1B inflam inh	USP1 inh
CCC1CN(CC(=O)NC(C)c2c(C)nn(C)c2C)Cc2cc(OC)ccc2O1 (centres undefined)	.	/	/	/	/
CC(=O)NC12CC3CC(C1)CC(C(=O)N(C)CC(=O)Nc1ccccc1Cl)(C3)C2	.	.	.	.	.
O=C(C[C@H]1C[C@H](C(=O)N2CCCCC2)[C@@]2(CCc3ccccc3)c3[nH]c4ccc(Cl)cc4c3CCN2C1=O)NCCN1CCOCC1	.	.	.	.	.
COC(=O)CSc1nc2sc3c(c2c(=O)n1-c1ccc(C)cc1)CC(C(C)C)OC3 (centres undefined)	.	.	/	/	+
COc1ccc(OC)c2c1C(=O)C(Cl)=C(Cl)C2=O	7.94µM	7.08µM	.	-117.4	.
Cc1cc(/C=C2\Cc3ccccc3C2=O)c(C)n1-c1ccccc1	/	.	.	-61.9	.
O=C(c1ccc(-c2ccc([N+](=O)[O-])cc2)o1)N1CCCCCCC1	?	/	.	-54	.
COc1ccc(C(=O)Nc2ccc(O)c3c(=O)cc(-c4cccc(Cl)c4)oc23)cc1	4.47µM	.	.	.	.
Cc1ccc(C(=O)N/N=C\C=C\c2ccc(Br)cc2)cn1	.	/	.	.	.
CCCC(=O)N1CCN(c2ccc(NC(=O)c3ccc4c(c3)OCCO4)cc2)CC1	.	?	.	.	.
COC(=O)c1c(N)n(-c2ccc(NC(C)=O)cc2)c2nc3ccccc3nc12	.	.	.	-52.2	?
CCn1c(SCC(=O)Nc2ccccc2OC)nc2ccccc2c1=O	.	?	.	-72	.
O=C(O)c1ccccc1[O-].O=C(O)c1ccccc1[O-].[Zn+2]	.	/	/	/	/
O=C(NCc1ccccn1)c1ccc(Cl)cc1Cl	.	.	.	.	.
CCCCNCC#CCOc1cc(C)ccc1C(C)C	?	/	.	-70	.
Cc1ccc(C(C)C)c(OCC(=O)Nc2ccccc2N2CCN(C)CC2)c1	?	?	.	-59	.
CN(C)CCSc1nc(-c2ccccc2)nc2c1CCC2	.	/	.	.	.
CCOC(=O)c1[nH]c(=O)[nH]c1CSc1ccccn1	?	.	.	.	.
Cc1ccc(NS(=O)(=O)c2ccc(NC(=O)c3ccccc3C(=O)O)cc2)c(C)c1	.	.	/	-67.4	.
CC(C)(C)c1ccc(C(=O)N2CCN(CCNC(=O)C(=O)NCc3ccc(Cl)cc3)CC2)cc1	.	.	.	-67.3	.
COc1ccc(OC)c(-c2csc(NC(=O)Cc3ccccc3OC)n2)c1	.	.	.	?	.
Cc1ccc(C(=O)COC(=O)CSc2cccc3cccnc23)c(C)c1	.	.	/	-87.8	.
Cc1noc(C)c1CCC(=O)N1CCOc2ccc(CN3CCN(c4ccccn4)CC3)cc2C1	.	/	/	/	/
C#CCOCCOCCOCCNc1nc(N2CCN(C(=O)CCCCCCCCCCNC(=O)[C@H](CCCCN)n3cc(CCO)nn3)CC2)nc(N2CCN(C(=O)CCCCCCCCCCNC(=O)[C@@H]([C@H](C)O)n3cc(C)nn3)CC2)n1	?	.	.	-71	?
O=C(NC(Nc1nc2ccc([N+](=O)[O-])cc2s1)(C(F)(F)F)C(F)(F)F)c1ccccc1Cl	?	?	.	-69.5	.
SMILES	S2 tox	ATXN2 expr inh	USP2a inh	IL-1B inflam inh	USP1 inh
Cc1ccc2nc3c(c(N)c2c1)CCN3c1ccccc1	.	.	.	-77	.
COc1cccc(CN2CCC2(C)C(=O)Nc2ccc(C)c(O)c2)c1F (centres undefined)	?	.	/	-52	/
O=S(=O)(Nc1ccc(-c2csc(-c3ccccc3)n2)cc1)c1ccc(F)cc1	?	?	.	-101	.
CN(C)c1nc(N)nc(-c2cccnc2)n1	.	.	.	.	.
COC(=O)C1=C(C)N(Cc2ccccc2)C(=NCC(C)C)N[C@H]1c1ccccc1	?	?	.	?	.
O=C(N/N=C/c1ccc(-c2cccc([N+](=O)[O-])c2)o1)c1ccc([N+](=O)[O-])cc1	.	.	.	-51	.
CCC(=O)c1ccc(OCC(=O)Nc2ccccc2N2CCCCC2)cc1	.	.	.	.	.
O=C(NC(=S)Nc1ccc(-c2ccccc2)cc1)c1ccccc1	.	.	/	.	.
